From PubChem
Many of the other results were omitted from the sample, so hits are more common in it than they were.
KDM5B inh = Primary screen for KDM5B Histone Demethylases FDH-coupled qHTS; hit rate 2.6% among 220,000; Potency, µM (highest dose often 57.7 µM), actives largely listed as inhibitors; KDM5B demethylase, FDH-coupled NADH fluorescence (FDH is formaldehyde dehydrogenase); Lysine-specific demethylase 5B (Homo sapiens), Q9UGL1; active = well fitted inhibition curve with a large enough effect; also: nearly all actives have a fitted effect of over 70% in size
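qHTS format, multiple compound concentrations. Buffer 50 mM HEPES pH 7.5/0.01% Tween-20; 200 nM KDM5BΔAP final; 10 min compound preincubation; substrate-mix levels 12.5 µM peptide, 25 µM α-KG, 0.25 mM NAD⁺; 30 min RT; ΔRFU.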
Large screens that a line does not name were inactive.

COc1cccc(NC(=O)N2CCc3nc4cc(-c5ccccc5Cl)[nH]n4c(=O)c3C2)c1	KDM5B inh 25µM
N#Cc1cccnc1N1CCN(Cc2ccc(F)c(F)c2)C(CCO)C1 (centres undefined)	KDM5B inh 13µM
COc1ccc(NC(=O)c2cc3sc(C)c(CN4CCCCC4)c3[nH]2)cc1OC	none
O=C(NC(c1ccccc1)c1ccccc1)c1cc2ccccc2oc1=O	none
Cc1ccc(N(Cc2ccco2)C(=O)CCc2ncc(-c3c(F)cccc3F)o2)cc1	none
COc1ccc(-c2cc(C[C@H]3CNCC[C@H]3CC(=O)N3CCOCC3)no2)cc1	none
CN1CCC(Nc2nccc3c(=O)cc(N(C)c4ccccc4)oc23)CC1	none
COc1ccc(-c2ccnc(N[C@H]3CO[C@H]4[C@@H]3OC[C@@H]4NC(=O)Nc3ccc(C(C)=O)cc3)n2)cc1	none
Cc1ccc2nc(C3CCN(Cc4ccccc4)CC3)[nH]c(=O)c2c1	none
CCS(=O)(=O)Nc1ccc(C)n(CC(=O)N2CCCCCC2)c1=O	none
Cc1cc(CN(C)Cc2cn(-c3cccc(F)c3)nc2-c2ccc(C)o2)n[nH]1	KDM5B inh 25µM
O=C(NCCC(=O)N1CCN(c2ncccn2)CC1)c1ccc(F)cc1F	none
CC(C)(C)c1ccc(-c2nc(C3CC(=O)N(c4ccc(F)cc4)C3)no2)cc1 (centres undefined)	none
COc1ccc(CN2CCC3(Cc4ccccc4CNC3=O)C2)c(O)c1 (centres undefined)	none
Fc1cccc(Cc2noc(-c3nc(-c4ccccc4)no3)n2)c1	none
Cc1ccc(-c2nc(CN3CCCC3c3ccsc3)co2)cc1 (centres undefined)	none
O=C(N[C@H]1CCN2C(=O)c3cc(-c4ccc(Cl)cc4)ccc3NC(=O)[C@H]12)c1cnccn1	none
COc1cc(NC(=O)Cn2nc3ccc(SC4CCCCC4)nn3c2=O)cc(OC)c1OC	none
c1cncc(Nc2cc3c(cn2)CN(Cc2ccsc2)CCN3)c1	none
O=C(CN1CCCC(c2nc3ccccc3o2)C1)NC(=O)NC1CC1 (centres undefined)	none
CN(C)C[C@@H]1CN(c2ccncn2)C[C@H]1NC(=O)c1ccc(Cl)s1	none
Cc1cc(C(=O)N(C)C2CCS(=O)(=O)C2)c2ccc(F)cc2n1 (centres undefined)	none
O=c1c2nc(NCc3ccccc3)ccc2ncn1Cc1ccccn1	none
CCCC(=O)N1N=C(c2cccc(NS(=O)(=O)CC)c2)CC1c1ccco1 (centres undefined)	none
COc1ccc(CNC(=O)Cn2cccc2-c2nc(-c3ccc4c(c3)OCO4)no2)cc1OC	none
COc1cccc(NC(=O)c2ccnc(-c3nnc4ccc(Nc5ccccc5)nn34)c2)c1	none
O=C(Cc1c[nH]c2ccccc12)NC1CCCNC1=O (centres undefined)	none
O=Cc1ccc(-c2ccc(C(=O)O)cn2)cc1	KDM5B inh 22µM
COc1ccc(Cc2nc3ccc(C(=O)NCCc4ccccn4)cc3o2)cc1OC	none
Fc1cccc(-n2nc(C3CCOCC3)nc2CNC2CC2)c1	none
CC(C)(C(=O)O)c1cnc(N2CCN(CCO)CC2)nc1N1CCOCC1	none
O=C(O)CCNc1c(-c2ccc(F)cc2)nc2cnccn12	KDM5B inh 28µM
COc1cccc(-c2nc3cc4c(cc3cc2CN2CCOCC2)OCO4)c1OC	none
Cc1cccc(NC(=O)C2Cc3ccc(C)cc3S2)c1 (centres undefined)	none
COc1cccc(-c2cc3c(=O)n(CCNC(=O)c4ccc(C)cc4)ccn3n2)c1	KDM5B inh 18µM
O=C(NCCc1cccc(Cl)c1)Nc1ccc(Cl)cc1F	none
COc1ccc(CNC(=O)c2cc(-c3ccc(C)cc3)nc3n[nH]c(-c4ccc(Br)cc4)c23)cc1	none
COc1cccc(-c2cc3c(=O)n(CCNC(=O)Cc4ccc(Cl)cc4)ccn3n2)c1	none
CCNC(=O)c1cccnc1OC1CCN(C(=O)CC)C1 (centres undefined)	none
COCCN1CC(C(=O)N2CCN(c3ncccc3C#N)CC2)CCC1=O (centres undefined)	KDM5B inh 32µM
CCN(C(=O)c1cccs1)c1nc(-c2ccc(C)cc2)cs1	none
CC(SC1CCCCC1)C(=O)Nc1cccc(C#N)c1 (centres undefined)	none
COc1cccc(-c2cc3c(=O)n(CC(O)c4ccccc4)ccn3n2)c1 (centres undefined)	KDM5B inh 28µM
Cc1cn2nc(C(=O)Nc3ccc(Cl)cc3)cc2c(N(C)Cc2ccccc2)n1	KDM5B inh 28.2µM
C(#CC(c1ccccc1)(c1ccccc1)C1CCCCC1)CN1CCOCC1	none
Cc1ccc(/C=C/C(=O)c2ccc(O)c(CCCl)c2)c(C)c1	none
O=C(CSc1nc2c(c(=O)[nH]1)CCC2)Nc1oncc1-c1ccccc1	none
O=C(NCCOc1cccnc1)c1cn(Cc2cccc(C(F)(F)F)c2)nn1	none
C/C(N)=C(/C#N)C(NC(=O)c1ccco1)(C(F)(F)F)C(F)(F)F	none
O=C(NCCc1ccc(Cl)cc1)c1cccs1	none
COc1cccc(-c2cc3c(=O)n(CCNC(=O)c4ccc(F)cc4)ccn3n2)c1	KDM5B inh 28µM
CC(=O)N1CC[C@H](c2nc3cc(F)ccc3o2)C1	none
O=C(Cc1csc2nc(-c3ccccc3)cn12)NCc1ccc(F)cc1	none
COC(=O)c1sc2ccccc2c1S(=O)(=O)N1CCN(c2cc(C)ccc2C)CC1	none
NC(=O)c1ccc(Nc2cnc3ccc(-c4ccccc4)nn23)cc1	none
Cc1cc(C)cc(-n2nnnc2SCCCn2c(=O)c3c(ncn3C)n(C)c2=O)c1	none
Cc1ccc(-c2nc3cnccn3c2NCCC(=O)N2CCCCC2)cc1	KDM5B inh 32µM
Cc1ccc(-c2nocc2CCC(=O)O)cc1	none
O=C1NCc2ccccc2CC12CCN(Cc1cnc3ccccc3c1)CC2	none
CC1(C)O[C@H]2[C@@H](O1)[C@@H](C(=O)Oc1ccc3ccccc3c1)O[C@@H]1OC(C)(C)O[C@@H]12	none
CC1(CNC(=O)NCc2ccc(F)cc2)CCOCC1	none
O=C1CN(CC(=O)Nc2cccc3ncccc23)CCN1	none
c1cncc(CN2CC[C@H](c3nnc(Cc4c[nH]c5ccccc45)o3)C2)c1	none
COC(=O)N1CCC2(C1)N=C(c1ccccn1)C(=O)N2 (centres undefined)	KDM5B inh 35µM
CC(=O)N1CCC(Nc2cc(-c3ccc(Cl)cc3)nc3c(C)noc23)CC1	none
Cc1cc(C)cc(NC(=O)Cn2ccn3nc4c(c3c2=O)CCCC4)c1	KDM5B inh 35µM
O=C(N[C@H]1CCN2C(=O)c3ccc(Cl)cc3NC(=O)[C@H]12)c1cccs1	none
Cn1c(C=C(C#N)C#N)ccc1-c1cc(Cl)ccc1Cl	none
O=C(CSc1ncc(-c2ccc(Br)cc2)o1)N1CCCCCC1	none
O=C(Nc1ccccc1)C1CC(=O)N(Cc2ccccc2)c2nc3ccccc3n21 (centres undefined)	none
O=C(c1n[nH]c2c1CCCC2)N1CCCC2(C1)Nc1cccnc1NC2=NC1CCCC1 (centres undefined)	KDM5B inh 25µM
CCc1ccc(S(=O)(=O)N2CCC(Oc3ncccc3C(=O)N3CCOCC3)C2)cc1 (centres undefined)	none
COC[C@@H]1CN(c2ncccn2)C[C@H]1C(=O)NCc1c(C)n[nH]c1C	KDM5B inh 28µM
CC(C(=O)N1CCOCC1)n1ccc2cc(S(=O)(=O)N3CCCC3)ccc21 (centres undefined)	none
CCCNC(=O)c1ccc(OCc2nnc(C(=O)Nc3ccccc3F)s2)cc1	none
Cc1ccc2[nH]c(=O)c(CCC(=O)N(C)Cc3cn(C)nc3C)cc2c1	KDM5B inh 32µM
